{"source": "PubChem BioAssay AID1159580", "about": "(chemical genetic matrix, 2015)", "assay": "chemical genetic growth profiling, strain panel (AID 1159580);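 further: tested at 20 µM; growth read once vehicle control cultures reached saturation at 30 °C; 1 = growth at the plate median or of vehicle wells; lower values mean less growth of the strain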", "conditions": "growth OD", "note": "About 2,000 (36%) of roughly 5,500 compounds were called active. Inconclusive results (about 18%) are left out. The list shows a part of the results. Values without a mark were called inactive. No stated cut-off is given here; in the data, active means normalized growth mostly below about 0.91 (no sharp cut-off); inconclusive means no clear call, values can overlap the other calls; inactive means mostly above about 0.92.", "data": [{"smiles": "CCCCCCOc1ccccc1C(N)=O", "values": [{"measurement": "normalized growth", "setting": "S. cerevisiae deletion strains, locus YJR043C, strain POL32, active compounds read low", "result": "0.529 (active)"}, {"measurement": "normalized growth", "setting": "S. cerevisiae deletion strains, locus YJR066W, strain TOR1, active compounds read low", "result": "0.815 (active)"}, {"measurement": "normalized growth", "setting": "S. cerevisiae deletion strains, locus YKL009W, strain mrt4, active compounds read low", "result": "0.768 (active)"}, {"measurement": "normalized growth", "setting": "S. cerevisiae deletion strains, locus YKL068W, active compounds read low", "result": "0.851 (active)"}, {"measurement": "normalized growth", "setting": "S. cerevisiae deletion strains, locus YKL085W, strain MDH1 (second series), active compounds read low", "result": "0.826 (active)"}, {"measurement": "normalized growth", "setting": "S. cerevisiae deletion strains, locus YKL085W, strain MDH1, active compounds read low", "result": "0.826 (active)"}, {"measurement": "normalized growth", "setting": "S. cerevisiae deletion strains, locus YKL160W, strain elf1, active compounds read low", "result": "0.883 (active)"}, {"measurement": "normalized growth", "setting": "S. cerevisiae deletion strains, locus YKL190W, strain CNB1, active compounds read low", "result": "0.281 (active)"}, {"measurement": "normalized growth", "setting": "S. cerevisiae deletion strains, locus YKR001C, strain vps1, active compounds read low", "result": "0.678 (active)"}, {"measurement": "normalized growth", "setting": "S. cerevisiae deletion strains, locus YKR026C, strain gcn3, active compounds read low", "result": 0.948}, {"measurement": "normalized growth", "setting": "S. cerevisiae deletion strains, locus YKR091W, strain srl3, active compounds read low", "result": 0.953}, {"measurement": "normalized growth", "setting": "S. cerevisiae deletion strains, locus YLL001W, strain dnm1, active compounds read low", "result": "0.887 (active)"}, {"measurement": "normalized growth", "setting": "S. cerevisiae deletion strains, locus YLL026W, active compounds read low", "result": "0.877 (active)"}, {"measurement": "normalized growth", "setting": "S. cerevisiae deletion strains, locus YLL041C, strain sdh2, active compounds read low", "result": 0.94}, {"measurement": "normalized growth", "setting": "S. cerevisiae deletion strains, locus YLR027C, strain aat2, active compounds read low", "result": "0.898 (active)"}, {"measurement": "normalized growth", "setting": "S. cerevisiae deletion strains, locus YLR039C, strain RIC1, active compounds read low", "result": 1.04}, {"measurement": "normalized growth", "setting": "S. cerevisiae deletion strains, locus YLR058C, strain SHM2, active compounds read low", "result": "0.641 (active)"}, {"measurement": "normalized growth", "setting": "S. cerevisiae deletion strains, locus YLR102C, strain apc9, active compounds read low", "result": "0.667 (active)"}, {"measurement": "normalized growth", "setting": "S. cerevisiae deletion strains, locus YLR113W, strain HOG1, active compounds read low", "result": "0.85 (active)"}, {"measurement": "normalized growth", "setting": "S. cerevisiae deletion strains, locus YLR221C, strain rsa3, active compounds read low", "result": "0.845 (active)"}, {"measurement": "normalized growth", "setting": "S. cerevisiae deletion strains, locus YLR258W, strain gsy2, active compounds read low", "result": "0.862 (active)"}, {"measurement": "normalized growth", "setting": "S. cerevisiae deletion strains, locus YLR262C, strain YPT6 (second series), active compounds read low", "result": 1.11}, {"measurement": "normalized growth", "setting": "S. cerevisiae deletion strains, locus YLR262C, strain YPT6, active compounds read low", "result": 0.921}, {"measurement": "normalized growth", "setting": "S. cerevisiae deletion strains, locus YLR268W, strain sec22, active compounds read low", "result": "0.308 (active)"}, {"measurement": "normalized growth", "setting": "S. cerevisiae deletion strains, locus YLR320W, strain mms22, active compounds read low", "result": "0.59 (active)"}, {"measurement": "normalized growth", "setting": "S. cerevisiae deletion strains, locus YLR330W, strain CHS5, active compounds read low", "result": "0.355 (active)"}, {"measurement": "normalized growth", "setting": "S. cerevisiae deletion strains, locus YLR342W, strain FKS1 (second series), active compounds read low", "result": "0.366 (active)"}, {"measurement": "normalized growth", "setting": "S. cerevisiae deletion strains, locus YLR342W, strain FKS1, active compounds read low", "result": "0.859 (active)"}, {"measurement": "normalized growth", "setting": "S. cerevisiae deletion strains, locus YLR357W, strain rsc2, active compounds read low", "result": 1.07}, {"measurement": "normalized growth", "setting": "S. cerevisiae deletion strains, locus YLR370C, strain arc18, active compounds read low", "result": 0.932}, {"measurement": "normalized growth", "setting": "S. cerevisiae deletion strains, locus YLR371W, strain rom2, active compounds read low", "result": "0.566 (active)"}, {"measurement": "normalized growth", "setting": "S. cerevisiae deletion strains, locus YLR384C, strain iki3, active compounds read low", "result": 0.959}, {"measurement": "normalized growth", "setting": "S. cerevisiae deletion strains, locus YLR418C, strain cdc73, active compounds read low", "result": "0.207 (active)"}, {"measurement": "normalized growth", "setting": "S. cerevisiae deletion strains, locus YML016C, strain PPZ1, active compounds read low", "result": "0.822 (active)"}, {"measurement": "normalized growth", "setting": "S. cerevisiae deletion strains, locus YML032C, strain rad52, active compounds read low", "result": "0.526 (active)"}, {"measurement": "normalized growth", "setting": "S. cerevisiae deletion strains, locus YML120C, strain ndi1, active compounds read low", "result": "0.857 (active)"}, {"measurement": "normalized growth", "setting": "S. cerevisiae deletion strains, locus YML124C, strain tub3, active compounds read low", "result": "0.725 (active)"}, {"measurement": "normalized growth", "setting": "S. cerevisiae deletion strains, locus YMR058W, strain fet3, active compounds read low", "result": "0.807 (active)"}, {"measurement": "normalized growth", "setting": "S. cerevisiae deletion strains, locus YMR078C, strain ctf18, active compounds read low", "result": "0.361 (active)"}, {"measurement": "normalized growth", "setting": "S. cerevisiae deletion strains, locus YMR125W, strain sto1, active compounds read low", "result": "0.785 (active)"}, {"measurement": "normalized growth", "setting": "S. cerevisiae deletion strains, locus YMR129W, active compounds read low", "result": 0.945}, {"measurement": "normalized growth", "setting": "S. cerevisiae deletion strains, locus YMR205C, strain PFK2, active compounds read low", "result": "0.835 (active)"}, {"measurement": "normalized growth", "setting": "S. cerevisiae deletion strains, locus YMR223W, strain ubp8, active compounds read low", "result": "0.55 (active)"}, {"measurement": "normalized growth", "setting": "S. cerevisiae deletion strains, locus YMR231W, strain pep5, active compounds read low", "result": 0.979}, {"measurement": "normalized growth", "setting": "S. cerevisiae deletion strains, locus YMR307W, strain GAS1, active compounds read low", "result": "0.457 (active)"}, {"measurement": "normalized growth", "setting": "S. cerevisiae deletion strains, locus YNL067W, strain RPL9B, active compounds read low", "result": "0.599 (active)"}, {"measurement": "normalized growth", "setting": "S. cerevisiae deletion strains, locus YNL071W, strain lat1, active compounds read low", "result": "0.57 (active)"}, {"measurement": "normalized growth", "setting": "S. cerevisiae deletion strains, locus YNL153C, strain GIM3, active compounds read low", "result": "0.502 (active)"}, {"measurement": "normalized growth", "setting": "S. cerevisiae deletion strains, locus YNL183C, strain NPR1, active compounds read low", "result": 0.869}, {"measurement": "normalized growth", "setting": "S. cerevisiae deletion strains, locus YNL209W, strain ssb2, active compounds read low", "result": "0.902 (active)"}, {"measurement": "normalized growth", "setting": "S. cerevisiae deletion strains, locus YNL233W, strain BNI4, active compounds read low", "result": "0.326 (active)"}, {"measurement": "normalized growth", "setting": "S. cerevisiae deletion strains, locus YNL248C, strain rpa49, active compounds read low", "result": "0.865 (active)"}, {"measurement": "normalized growth", "setting": "S. cerevisiae deletion strains, locus YNL250W, strain rad50, active compounds read low", "result": "0.871 (active)"}, {"measurement": "normalized growth", "setting": "S. cerevisiae deletion strains, locus YNL271C, strain bni1, active compounds read low", "result": "0.696 (active)"}, {"measurement": "normalized growth", "setting": "S. cerevisiae deletion strains, locus YNL298W, strain CLA4, active compounds read low", "result": "0.778 (active)"}, {"measurement": "normalized growth", "setting": "S. cerevisiae deletion strains, locus YNL307C, strain MCK1, active compounds read low", "result": "0.0873 (active)"}, {"measurement": "normalized growth", "setting": "S. cerevisiae deletion strains, locus YNL322C, strain KRE1 (second series), active compounds read low", "result": 0.978}, {"measurement": "normalized growth", "setting": "S. cerevisiae deletion strains, locus YNL322C, strain KRE1, active compounds read low", "result": "0.705 (active)"}, {"measurement": "normalized growth", "setting": "S. cerevisiae deletion strains, locus YNR049C, strain mso1, active compounds read low", "result": 0.942}, {"measurement": "normalized growth", "setting": "S. cerevisiae deletion strains, locus YNR052C, strain pop2, active compounds read low", "result": "0.797 (active)"}, {"measurement": "normalized growth", "setting": "S. cerevisiae deletion strains, locus YOL006C, strain TOP1, active compounds read low", "result": "0.135 (active)"}, {"measurement": "normalized growth", "setting": "S. cerevisiae deletion strains, locus YOL012C, strain htz1", "result": 0.5}, {"measurement": "normalized growth", "setting": "S. cerevisiae deletion strains, locus YOL147C, strain pex11, active compounds read low", "result": "0.243 (active)"}, {"measurement": "normalized growth", "setting": "S. cerevisiae deletion strains, locus YOR001W, strain rrp6, active compounds read low", "result": 0.904}, {"measurement": "normalized growth", "setting": "S. cerevisiae deletion strains, locus YOR061W, strain CKA2, active compounds read low", "result": "0.794 (active)"}, {"measurement": "normalized growth", "setting": "S. cerevisiae deletion strains, locus YOR069W, strain VPS5, active compounds read low", "result": "0.798 (active)"}, {"measurement": "normalized growth", "setting": "S. cerevisiae deletion strains, locus YOR070C, strain gyp1, active compounds read low", "result": "0.891 (active)"}, {"measurement": "normalized growth", "setting": "S. cerevisiae deletion strains, locus YOR080W, strain dia2, active compounds read low", "result": 0.951}, {"measurement": "normalized growth", "setting": "S. cerevisiae deletion strains, locus YOR083W, strain WHI5, active compounds read low", "result": "0.855 (active)"}, {"measurement": "normalized growth", "setting": "S. cerevisiae deletion strains, locus YOR106W, strain vam3, active compounds read low", "result": "0.861 (active)"}, {"measurement": "normalized growth", "setting": "S. cerevisiae deletion strains, locus YOR136W, strain idh2, active compounds read low", "result": "0.719 (active)"}, {"measurement": "normalized growth", "setting": "S. cerevisiae deletion strains, locus YOR144C, strain elg1, active compounds read low", "result": "0.485 (active)"}, {"measurement": "normalized growth", "setting": "S. cerevisiae deletion strains, locus YOR184W, strain ser1, active compounds read low", "result": "0.187 (active)"}, {"measurement": "normalized growth", "setting": "S. cerevisiae deletion strains, locus YOR231W, strain MKK1, active compounds read low", "result": 0.877}, {"measurement": "normalized growth", "setting": "S. cerevisiae deletion strains, locus YOR265W, strain rbl2, active compounds read low", "result": 0.929}, {"measurement": "normalized growth", "setting": "S. cerevisiae deletion strains, locus YOR270C, strain vph1, active compounds read low", "result": "0.446 (active)"}, {"measurement": "normalized growth", "setting": "S. cerevisiae deletion strains, locus YOR290C, strain snf2, active compounds read low", "result": 0.87}, {"measurement": "normalized growth", "setting": "S. cerevisiae deletion strains, locus YOR316C, strain cot1, active compounds read low", "result": "0.567 (active)"}, {"measurement": "normalized growth", "setting": "S. cerevisiae deletion strains, locus YPL051W, strain arl3, active compounds read low", "result": "0.878 (active)"}, {"measurement": "normalized growth", "setting": "S. cerevisiae deletion strains, locus YPL078C, strain atp4, active compounds read low", "result": "0.729 (active)"}, {"measurement": "normalized growth", "setting": "S. cerevisiae deletion strains, locus YPL106C, strain sse1, active compounds read low", "result": 1.01}, {"measurement": "normalized growth", "setting": "S. cerevisiae deletion strains, locus YPL240C, strain hsp82, active compounds read low", "result": 0.945}, {"measurement": "normalized growth", "setting": "S. cerevisiae deletion strains, locus YPL256C, strain CLN2, active compounds read low", "result": 0.864}, {"measurement": "normalized growth", "setting": "S. cerevisiae deletion strains, locus YPR119W, strain clb2, active compounds read low", "result": "0.625 (active)"}, {"measurement": "normalized growth", "setting": "S. cerevisiae deletion strains, locus YPR141C, strain kar3, active compounds read low", "result": "0.825 (active)"}, {"measurement": "normalized growth", "setting": "S. cerevisiae deletion strains, locus YPR163C, strain tif3, active compounds read low", "result": "0.142 (active)"}, {"measurement": "normalized growth", "setting": "S. cerevisiae deletion strains, locus YPR167C, strain met16, active compounds read low", "result": "0.627 (active)"}, {"measurement": "normalized growth", "setting": "S. cerevisiae deletion strains, strain wtn01, active compounds read low", "result": "0.444 (active)"}, {"measurement": "normalized growth", "setting": "S. cerevisiae strains, strain wild type, active compounds read low", "result": "0.559 (active)"}]}]}
